# HP1b chromo inh: HTS for Inhibitors of HP1-beta Chromodomain Interactions with Methylated Histone Tails; actives 0.56% (n = 390,000); AlphaScreen HP1-beta / biotin-H3K9me3 peptide binding; Potency, µM (series often up to 114 µM), most hits filed as inhibitors; note: nearly all actives have a fitted effect of over 70% in size
#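 AlphaScreen: HP1-beta (50 nM) preformed 30 min with biotin-H3(1-18)K9me3 peptide (50 nM) in PBS pH 7.4, 0.01% Tween-20. Compound added for 30 min at RT, then streptavidin donor/nickel chelate acceptor beads (10 ug/mL) for 30 min.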
# BAZ2B inh: qHTS Assay for Inhibitors of BAZ2B; Bromodomain adjacent to zinc finger domain protein 2B (Homo sapiens), Q9UIF8; AlphaScreen BAZ2B-H3K14Ac peptide displacement; Potency, µM (doses to about 114 µM), hits mostly inhibitors; actives 4.4% (n = 360,000); note: nearly all actives have a fitted effect of over 60% in size
#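 Compounds, titrated to a top concentration of 110 uM, were incubated 30 min at room temperature with preformed BAZ2B/acetyl-K14 H3 peptide complex (50 nM each). Proximity signal was measured by AlphaScreen after 20 min with beads.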
# PI5P4Ka inh: qHTS for Inhibitors of phosphatidylinositol 5-phosphate 4-kinase (PI5P4K); Phosphatidylinositol 5-phosphate 4-kinase type-2 alpha (Homo sapiens), P48426; PI5P4Kalpha enzyme, ADP-Glo luminescence, 60 min; stronger effect = lower value; max response, %; actives 1.2% (n = 330,000); active = max response of -50% or lower; inconclusive = between -30% and -50%; inactive = -30% or higher; note: value at the top dose of about 77 µM
#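 Compounds were pin-transferred onto PI5P4Kalpha and substrate in HEPES pH 7.4 buffer with EGTA, CHAPS and 5% DMSO. ATP (5 microM final) started the reaction, which ran 60 minutes at room temperature before ADP-Glo detection.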
# G9a block: qHTS Assay for Inhibitors of Histone Lysine Methyltransferase G9a. G9a H3K9 monomethylation, AlphaScreen, 2 h. actives 8.8% (n = 350,000). Histone-lysine N-methyltransferase EHMT2 (Homo sapiens), Q96KQ7. Potency, µM (top dose mostly 102 µM), hits mostly inhibitors; note: nearly all actives have a fitted effect of over 75% in size
#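 Step 1: enzyme (final 20 nM) with compound, 15 min RT. Step 2: substrate peptide 500 nM and SAM 20 uM, 2 h RT. Step 3: anti-H3K9me1 antibody and AlphaScreen beads, 10 min, then plate read.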
# JMJD2A Tudor inh: qHTS Assay for Inhibitors of JMJD2A-Tudor Domain; Lysine-specific demethylase 4A (Homo sapiens), O75164; AID 504339, 2011; AlphaScreen JMJD2A-Tudor / H3K4me3 peptide binding; Potency, µM (highest dose often 114 µM), hits mostly inhibitors; actives 4.4% (n = 390,000); note: nearly all actives have a fitted effect of over 50% in size
# Target sequence (O75164 whole entry, looked up, the tested form may be a part): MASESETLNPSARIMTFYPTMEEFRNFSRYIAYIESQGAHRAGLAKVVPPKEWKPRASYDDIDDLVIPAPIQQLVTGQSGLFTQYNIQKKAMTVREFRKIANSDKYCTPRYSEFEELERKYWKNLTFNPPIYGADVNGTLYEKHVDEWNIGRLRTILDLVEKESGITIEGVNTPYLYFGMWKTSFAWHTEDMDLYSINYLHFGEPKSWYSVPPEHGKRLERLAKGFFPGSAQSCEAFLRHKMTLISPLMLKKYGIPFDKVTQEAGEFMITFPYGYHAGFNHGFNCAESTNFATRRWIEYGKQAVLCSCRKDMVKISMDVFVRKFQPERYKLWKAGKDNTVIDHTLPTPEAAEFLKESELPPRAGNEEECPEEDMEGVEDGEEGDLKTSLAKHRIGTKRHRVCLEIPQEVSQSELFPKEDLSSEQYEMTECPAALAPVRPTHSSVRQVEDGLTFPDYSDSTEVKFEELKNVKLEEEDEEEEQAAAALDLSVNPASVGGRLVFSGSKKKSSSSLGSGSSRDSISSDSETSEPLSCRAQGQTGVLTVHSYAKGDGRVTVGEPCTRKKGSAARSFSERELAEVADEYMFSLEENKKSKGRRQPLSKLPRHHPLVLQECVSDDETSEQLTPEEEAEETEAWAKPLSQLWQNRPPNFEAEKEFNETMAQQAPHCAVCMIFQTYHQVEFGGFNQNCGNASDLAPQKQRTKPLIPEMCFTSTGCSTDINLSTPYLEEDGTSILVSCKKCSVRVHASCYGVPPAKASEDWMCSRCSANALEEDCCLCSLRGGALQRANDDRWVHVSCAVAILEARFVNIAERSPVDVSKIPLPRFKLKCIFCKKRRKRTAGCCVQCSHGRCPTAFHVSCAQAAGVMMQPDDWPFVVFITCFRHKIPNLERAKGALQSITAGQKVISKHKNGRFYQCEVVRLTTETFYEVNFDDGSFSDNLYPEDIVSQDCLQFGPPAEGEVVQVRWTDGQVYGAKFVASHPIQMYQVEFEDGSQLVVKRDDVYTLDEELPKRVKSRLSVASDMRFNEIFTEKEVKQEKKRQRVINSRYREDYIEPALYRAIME
# L3MBTL1 block: qHTS Assay for the Inhibitors of L3MBTL1; Lethal(3)malignant brain tumor-like protein 1 (Homo sapiens), Q9Y468; AlphaScreen L3MBTL1–H3K9me1 peptide binding; Potency, µM (highest dose often 57.1 µM), usual class: inhibitors; actives 0.66% (n = 230,000); note: nearly all actives have a fitted effect of over 60% in size
#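 L3MBTL1 (50 nM) pre-complexed 30 min with biotinylated H3(1-15)K9me1 peptide (75 nM), then compounds added for 30 min at room temperature; AlphaScreen streptavidin donor/nickel chelate acceptor beads (10 ug/mL final) read after 30 min dark incubation.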
# A number is an active result; - = inactive; ? = inconclusive; . = not tested or not shown; [ ] = dose if it differs, or a comment. In the library only some 11% were active in any assay of this set; here they are far more common. Unless noted, calls come from the whole dose curve; as a rule, active = well fitted inhibition curve with a large enough effect; inconclusive = small, poorly fitted or top-dose-only effect; inactive = no such curve, though single readings can be large or run the other way.
SMILES,HP1b chromo inh,BAZ2B inh,PI5P4Ka inh,G9a block,JMJD2A Tudor inh,L3MBTL1 block
CSc1ncc2c(n1)-c1ccccc1N(Cc1ccc(Cl)cc1)S2(=O)=O,-,-,.,-,-,.
CCOc1ccc(S(=O)(=O)N2CCC(c3ccncc3)CC2)cc1,-,-,.,?,-,.
NNC(=S)Nc1cccc(-c2n[nH]c(=S)o2)c1,-,-,-76,3.2µM,?,.
CCc1ccc(-n2c(=O)c3c(C)c(C)sc3n(CC(=O)NCc3ccc(C)cc3)c2=O)cc1,-,-,.,-,-,.
Cc1ccc(NC(=O)c2cccn2-c2nnc(N3CCCCC3)s2)cc1Cl,-,-,.,-,-,.
Cc1cccc(Nc2c([N+](=O)[O-])cc(C(=O)N3CC(=O)Nc4ccccc43)cc2[N+](=O)[O-])c1,-,?,-,11µM,?,-
Nc1nonc1C(=O)NCCNCc1ccc(Cl)c(Cl)c1,-,-,.,-,-,.
COCCn1c(=O)c(-c2cn(C)c3ccccc23)nc2cnc(Oc3ccc(OC)cc3)nc21,.,.,.,-[12.7 µM],.,.
Cc1ccc(C(=O)N2CCN(c3cccc(C)c3C)CC2)o1,-,-,-,71µM,-,.
Cc1ccc(S(=O)(=O)NC(=O)CSc2nc3ccccc3s2)cc1,-,-,.,50µM,-,-
O=C(N/N=C/C=C/c1ccco1)c1cccnc1,-,-,.,8.9µM,-,.
COc1cc(C(=O)NC(=S)Nc2ccc3c(c2)C(=O)N(C)C3=O)cc(OC)c1OC,-,-,-,45µM,?,-
CCn1c(=O)n(CC)c2cc(N3CCCCC3)c(NC(=O)Nc3ccccc3C(F)(F)F)cc21,-,?,.,-,?,.
CNC(=S)NNC(=O)c1cccn(Cc2ccc(Cl)cc2Cl)c1=O,.,-,.,?,.,-
CC(NO)/C(=N\O)c1cccs1 (centres undefined),?,?,.,3.98µM,79.4µM,.
CCOC(=O)c1c(-c2ccccc2)oc2cc(CN(C)C)c(O)c(CN(C)C)c12,-,.,.,.,50µM,.
O=C1CC(=O)N(Cc2ccco2)C(=O)N1,-,40µM,.,?,4.5µM,3.2µM
Nn1c(-c2cccc(Br)c2)n[nH]c1=S,-,?,?,2.24µM,35.5µM,-
Oc1c(Br)cc(C=Nc2ccc3nc(-c4ccccc4)[nH]c3c2)c(O)c1Br,-,39.8µM,-70.9,28.2µM,?,.
Cc1[nH]nc2c1C(c1ccsc1)C(C#N)=C(N)O2 (centres undefined),-,-,-60,-,-,.
COc1ccc(NC2=Nc3cccc4cccc2c34)cc1OC,-,-,.,?,?,-
CC(=O)c1sc(Nc2cccc(C)c2)nc1C,-,50µM,-,-,-,-
COc1ccc(C(=O)C[n+]2cccc(C(N)=O)c2)cc1,-,-,-,?,-,.
CN1CCN(/N=C/c2nc(-c3ccccc3)n3ccccc23)CC1,-,?,-,14µM,?,-
COc1ccc(N2CCCC2)c(NC(=O)c2ccc(Br)o2)c1,?,?,-,8.9µM,50µM,.
SMILES,HP1b chromo inh,BAZ2B inh,PI5P4Ka inh,G9a block,JMJD2A Tudor inh,L3MBTL1 block
COc1cccc(Cc2nc3ccccc3nc2SCC(=O)Nc2ccccc2F)c1,-,-,.,-,-,.
C#CCOCCOCCOCCNc1nc(N2CCN(C(=O)[C@H](CCCCN)n3cc(C(N)[C@H](C)CC)nn3)CC2)nc(N2CCN(C(=O)[C@H](CCC(=O)O)n3cc(C(N)[C@H](C)CC)nn3)CC2)n1 (some centres undefined),-,79µM,-,?,50µM,-
Fc1ccc(C2=Nc3cccc4cccc(c34)N2)cc1,-,-,-,?,-,-
O=[N+]([O-])c1ccc2c(c1)nc1n2CCN(C2CCCCC2)C1,-,-,-,-[12.7 µM],-,-
OC(CNCc1ccco1)Cn1c2ccccc2c2ccccc21 (centres undefined),-,?,-,50µM,?,-
COc1ccc2[nH]cc(CCNc3nc(-c4ccc(N(C)C)cc4)nc4ccccc34)c2c1,.,.,.,-[0.501 µM],.,.
COc1cc(OC)c(NS(=O)(=O)c2ccc3c(c2)NC(=O)CO3)cc1Cl,-,-,-,-,16µM,.
O=S(=O)(Nc1ccc2c(c1)nc1n2CCN(Cc2ccccc2)C1)c1ccc(F)cc1,-,-,-,?,89.1µM,-
CCCCn1c(=O)[nH]c(=O)c2c1nc(-c1ccc(-c3ccccc3Br)o1)n2CCOC,-,-,?,16µM,-,-
Fc1ccc(Nc2ncncc2-c2ccoc2)cc1,.,.,.,-[0.501 µM],.,.
Cc1cccc2cc(C(c3nnnn3CC3CCCO3)N3CCCC4(CCCCC4)C3)c(=O)[nH]c12 (centres undefined),.,-,.,-,.,-
COC(=O)N/N=C/c1cc(OC)c(O)c([N+](=O)[O-])c1,-,-,-,?,-,-
CCOc1ccc2nc(SCC(=O)Nc3ccc4[nH]c(=O)[nH]c4c3)[nH]c2c1,-,?,?,40µM,-,-
COc1ccccc1-c1noc(CCC(=O)Nc2ccc(C)cc2C)n1,-,-,.,?,-,.
Cc1ccc(S(=O)(=O)N2CCc3c2cc([N+](=O)[O-])cc3[N+](=O)[O-])cc1,?,?,-,-[2.33 µM],32µM,.
CCN(CC)C(=O)CSc1nc(-c2ccc(C)cc2)nc2c1Cc1c(CO)cnc(C)c1O2,-,45µM,.,14µM,?,.
COc1ccc(C2c3[nH]c4ccccc4c3CCN2Cc2cccn2-c2ncccn2)cc1C (centres undefined),?,35µM,-,-[0.501 µM],?,-
Cn1nnnc1Sc1ncnc2scc(-c3ccccc3C#N)c12,.,.,.,.,-,.
Cc1ccc(/C=C2/Sc3ccccc3N(CC(=O)NCC3CCCO3)C2=O)cc1 (centres undefined),-,-,-,-,-,.
COc1ccc(/C=N/Nc2snc(SC)c2C#N)cc1OC,-,45µM,-,-[0.0925 µM],?,-
CCOc1ccc(C2C(C#N)=C(N)SC(N)=C2C#N)c(OCC)c1,-,-,-63,14µM,?,-
